Measured values published in PubChem BioAssay (NCI).
About 79,000 compounds went through this panel and 15% of them were active in at least one assay; those are over-represented in the sample as a whole. A number with no mark means an inactive call. No stated cut-off is given here; in the data, active means growth inhibition above about 70%; inactive means the rest.

assay: NCI Yeast Anticancer Drug Screen. Data for the rad50 strain (AID 155);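 further: 0% = growth of vehicle-only cultures of the same strain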; settings: S. cerevisiae rad50 strain growth inhibition; at 50.0 µM; hits give high values
Outline: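 Vehicle-treated cultures provide the reference for the growth inhibition reported for compound-exposed, repair-deficient yeast.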

In order of rising growth inhibition:
1. CC1CC(N2CSC(=S)N(C3CC(C)CC(C)(C)C3)C2)CC(C)(C)C1 (stereo not given)  -17.2%
2. CN(C)CCN(C)CCN(C)CCN(C)C  -10.4%
3. CCC/C=C1\CCC(CN(C)C)C1=O (stereo not given)  -9.8%
4. N#Cc1cc2ccccc2n(Cc2ccccc2)c1=O  -8.85%
5. COC(=N)c1nnn(-c2ccccc2)n1  -8.6%
6. O=C1CCC(c2ccccc2)(C2CCN(Cc3ccc(F)cc3)CC2)C(=O)N1 (stereo not given)  -8.55%
7. [S-]c1n[n+](-c2ccccc2)c(-c2ccc(Cl)cc2)s1  -2.05%
8. CCC(=O)NC(C(=O)O)C(C)(C)S (stereo not given)  -0.4%
9. CC1=CC(C)(C)NC(=S)N1c1ccc(O)cc1  0%
10. COc1ccc(NC(=O)Oc2ccccc2-c2ccccc2)cc1  1.1%
11. O=c1c(Br)c(-c2ccccc2)[nH]c2ccccc12  2.95%
12. CC(=O)Nc1[nH]ncc1C#N  3.05%
13. COC(=O)c1cc(Cl)c(C(=O)OC)cc1Cl  4.1%
14. N#CC1=C(O)NC(O)=C(C#N)C12C(=O)Nc1ccccc12  4.1%
15. CN(C)Cc1ccccc1O  4.15%
16. CCN(CC)CCn1cnc(C#N)c1N  4.45%
17. [O-]c1csc2n(-c3ccccc3)c3ccccc3[n+]12  4.95%
18. OC1(c2ccc(-c3ccccc3)cc2)c2ccccc2-c2ccccc2C1(O)c1ccc(-c2ccccc2)cc1 (stereo not given)  6.45%
19. CC1(c2cccc(N)c2)OCCO1  7.4%
20. CCOC(=O)c1[nH]c(CC(=O)O)c(C(=O)OC)c1C  8.25%
21. COC(=O)C1=C(C(=O)OC)SC(=CC#CC=C2SC(C(=O)OC)=C(C(=O)OC)S2)S1  9.5%
22. C[N+]1(C)CCCC(CO)(c2ccccc2)CC1 (stereo not given)  10.2%
23. NC(=O)NCc1ccc(CNC(N)=O)cc1  11.3%
24. CN(N=O)C(N)=NC(=O)c1ccccc1  11.4%
25. Cc1ccc(SSCC(O)C(O)CSSc2ccc(C)cc2)cc1 (stereo not given)  11.6%
26. O=C(CNC(=O)c1ccccc1)NCS(=O)(=O)O  12.2%
27. COC(=O)CCNC(=O)OCc1ccccc1  14.6%
28. CC(=O)c1cc(Cl)ccc1OCC(O)CNc1ccc(Cl)cc1C(=O)c1ccccc1 (stereo not given)  17.6%
29. CCOC(=O)/C(C#N)=C/c1ccc([N+](=O)[O-])cc1  19.2%
30. CCCCCNC(=O)CCC  22.6%
31. O=C1C(CN2CCCCC2)CCC1CN1CCCCC1 (stereo not given)  23.9%
32. CNC(=O)OCc1c(COC(=O)NC)c(C)n(-c2ccc(F)cc2)c1C  30.1%
33. NC1=C(O)/C(=N/NS(=O)(=O)c2ccccc2)C(c2cccc(Cl)c2)O1 (stereo not given)  30.4%
34. COC1CC(OC2CCC3(C)C(=CCC4C3C(OC(C)=O)C(OC(=O)CC(C)C)C3(C)C(C(C)=O)CCC43O)C2)OC(C)C1OC1CC(OC)C(OC2CC(OC)C(OC3OC(C)C(O)C(OC)C3O)C(C)O2)C(C)O1 (stereo not given)  31.3%
35. CC1CCc2cc(Br)ccc2N1N (stereo not given)  33.1%
36. COc1cccc2c1CCC(=O)C2C (stereo not given)  35.1%
37. C/C(=N/NC(N)=O)C1CCC(C)CC1 (stereo not given)  39%
38. CC(=O)Nc1ccc(I)cc1  40.7%
39. O=C(O)[Si](c1ccccc1)(c1ccccc1)c1ccccc1  43.7%
40. CCOP(=O)(OCC)c1c(C(=O)OC)cc(=O)[nH]c1-c1ccc(C)cc1  44.9%

assay: NCI Yeast Anticancer Drug Screen. Data for the mec2-1 strain (AID 157); settings: S. cerevisiae mec2-1 strain, at 50.0 µM, hits give high values
Outline: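 Mutant yeast (mec2-1) grown with compound; growth inhibition relative to vehicle control reported.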

In order of rising growth inhibition:
1. CN(C)CCN(C)CCN(C)CCN(C)C  -25.8%
2. Cc1ccc(SSCC(O)C(O)CSSc2ccc(C)cc2)cc1 (stereo not given)  -18.6%
3. CC1CC(N2CSC(=S)N(C3CC(C)CC(C)(C)C3)C2)CC(C)(C)C1 (stereo not given)  -16.2%
4. [O-]c1csc2n(-c3ccccc3)c3ccccc3[n+]12  -16%
5. CC1=CC(C)(C)NC(=S)N1c1ccc(O)cc1  -14.8%
6. O=c1c(Br)c(-c2ccccc2)[nH]c2ccccc12  -12.8%
7. N#Cc1cc2ccccc2n(Cc2ccccc2)c1=O  -9.9%
8. CC(=O)Nc1[nH]ncc1C#N  -8%
9. COC(=N)c1nnn(-c2ccccc2)n1  -8%
10. CC1(c2cccc(N)c2)OCCO1  -7.2%
11. OC1(c2ccc(-c3ccccc3)cc2)c2ccccc2-c2ccccc2C1(O)c1ccc(-c2ccccc2)cc1 (stereo not given)  -5.95%
12. CCC(=O)NC(C(=O)O)C(C)(C)S (stereo not given)  -3.65%
13. O=C(CNC(=O)c1ccccc1)NCS(=O)(=O)O  -3.6%
14. COC(=O)C1=C(C(=O)OC)SC(=CC#CC=C2SC(C(=O)OC)=C(C(=O)OC)S2)S1  -3.35%
15. CCOC(=O)/C(C#N)=C/c1ccc([N+](=O)[O-])cc1  -2.75%
16. COc1cccc2c1CCC(=O)C2C (stereo not given)  -0.9%
17. CC1CCc2cc(Br)ccc2N1N (stereo not given)  0.85%
18. CCN(CC)CCn1cnc(C#N)c1N  1.05%
19. CCCCCNC(=O)CCC  1.2%
20. N#CC1=C(O)NC(O)=C(C#N)C12C(=O)Nc1ccccc12  2.85%
21. COC(=O)c1cc(Cl)c(C(=O)OC)cc1Cl  3%
22. CC(=O)Nc1ccc(I)cc1  3.2%
23. O=C1CCC(c2ccccc2)(C2CCN(Cc3ccc(F)cc3)CC2)C(=O)N1 (stereo not given)  4.85%
24. [S-]c1n[n+](-c2ccccc2)c(-c2ccc(Cl)cc2)s1  5.8%
25. COC1CC(OC2CCC3(C)C(=CCC4C3C(OC(C)=O)C(OC(=O)CC(C)C)C3(C)C(C(C)=O)CCC43O)C2)OC(C)C1OC1CC(OC)C(OC2CC(OC)C(OC3OC(C)C(O)C(OC)C3O)C(C)O2)C(C)O1 (stereo not given)  6.55%
26. CCC/C=C1\CCC(CN(C)C)C1=O (stereo not given)  7.85%
27. CN(N=O)C(N)=NC(=O)c1ccccc1  10%
28. C[N+]1(C)CCCC(CO)(c2ccccc2)CC1 (stereo not given)  13%
29. COc1ccc(NC(=O)Oc2ccccc2-c2ccccc2)cc1  14.3%
30. CNC(=O)OCc1c(COC(=O)NC)c(C)n(-c2ccc(F)cc2)c1C  14.8%
31. CCOC(=O)c1[nH]c(CC(=O)O)c(C(=O)OC)c1C  14.8%
32. O=C1C(CN2CCCCC2)CCC1CN1CCCCC1 (stereo not given)  15%
33. NC(=O)NCc1ccc(CNC(N)=O)cc1  15.1%
34. CN(C)Cc1ccccc1O  17.6%
35. CCOP(=O)(OCC)c1c(C(=O)OC)cc(=O)[nH]c1-c1ccc(C)cc1  23.4%
36. NC1=C(O)/C(=N/NS(=O)(=O)c2ccccc2)C(c2cccc(Cl)c2)O1 (stereo not given)  23.4%
37. O=C(O)[Si](c1ccccc1)(c1ccccc1)c1ccccc1  25.9%
38. COC(=O)CCNC(=O)OCc1ccccc1  30%
39. C/C(=N/NC(N)=O)C1CCC(C)CC1 (stereo not given)  31.8%
40. CC(=O)c1cc(Cl)ccc1OCC(O)CNc1ccc(Cl)cc1C(=O)c1ccccc1 (stereo not given)  37.6%
